Screens from PubChem.
mHTT CaM bind – mutant huntingtin-calmodulin interaction inhibitors – biochemical, AlphaScreen, primary screen; P42858; AlphaScreen His-mHTT/GST-CaM binding, luminescence; AID 1671202, 2021; 3.6% of 190,000 active; inhibition, % at 15 µM;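 note: 0% = both proteins with DMSO and 100% = one protein alone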
Pf apPOL inh – Pf-apPOL inhibitors, biochemical, fluorescence; Recombinant Pf-apPOL, molecular beacon fluorescence, 1.5 h; Plasmodium falciparum apicoplast DNA polymerase (apPOL); 0.25% of 210,000 active; inhibition, % at 10 µM
An asterisk follows results filed as active; . = no result given. This is a sample that favours compounds with a hit; in the whole collection about 3.5% have one here. Cut-off read from the data, not from the text of the source: active = inhibition above about 50%; inactive = the rest.

SMILES	mHTT CaM bind	Pf apPOL inh
O=C(Nc1cccc(NC(=O)c2cccs2)n1)c1cccs1	7	1
COc1cc(C2C(C#N)=C(N)OC(C)=C2C(C)=O)c([N+](=O)[O-])cc1OC (stereo not given)	57*	-5
CCCNC(=O)c1csc(-c2ccc(OC)cc2)n1	-7	-11
CNc1c([N+](=O)[O-])cc2c(c1[N+](=O)[O-])n(C)c(=O)n2C	-5	.
Cc1ccc(S(=O)(=O)Nc2ccc3oc4ccccc4c3c2)cc1[N+](=O)[O-]	97*	-2
COc1ccccc1C(=O)N1CCCC(c2ccnc(-c3cccc(C)c3)n2)C1 (stereo not given)	22	-5
O=[N+]([O-])c1cc2c(cc1CN1CCN(c3cccc(Cl)c3)CC1)OCO2	77*	-2
Nc1c(C(=O)N2CCOCC2)sc2nc(-c3ccccc3)cc(-c3ccccc3)c12	52*	-5
COc1ccc(NC(=O)CC2CCC2)cc1	-6	5
Cc1cccc(CNC(=O)C2CCN(c3nnc4c(Cl)cccn34)CC2)c1C	-4	-4
CCOc1nc(N=C(N)N)nc2c(C)cccc12	65*	3
COc1ccc(C)cc1NC(=O)c1cc(S(=O)(=O)NCCc2ccc(Cl)cc2)ccc1F	-2	49
COc1ccccc1C(=O)N1CCc2c(c(C(=O)NCc3ccc(Cl)cc3)nn2C)C1	80*	4
COCCN=C1Nc2ccccc2NC12CCCN(C(=O)c1ccccc1C)C2 (stereo not given)	5	-3
Cc1cc([N+](=O)[O-])nn1CCCC(=O)Nc1cc(Oc2ccc3c(c2)CCC3)cc([N+](=O)[O-])c1	6	5
COCCNC(=O)C1(C)CCC(=O)N1CCc1c[nH]c2ccccc12 (stereo not given)	2	-1
COc1ccccc1Cc1noc(C2CN(C(=O)C(C)(C)Oc3ccc(Cl)cc3)C2)n1	70*	-4
COc1ccccc1C(=O)N1CCCC1c1cccc(C)c1 (stereo not given)	1	-5
CC(=O)Nc1ccc(Nc2nc(-c3c(C)nc4ccccn34)cs2)cc1	21	-4
CC(C)(CO)NCC(O)Cn1c2ccc(Cl)cc2c2cc(Cl)ccc21 (stereo not given)	97*	0
COCCN=C1Nc2ccccc2NC12CCCN(C(=O)Nc1ccc(C)cc1C)C2 (stereo not given)	100*	-9
CCOc1ccc(CNC(=O)c2cc(NC(C)=O)cc3nc(C)ccc23)cc1	18	7
COc1ccccc1C1(CNS(=O)(=O)Cc2cccc(F)c2)CCOCC1	-10	-1
Cc1ccc(C)c(S(=O)(=O)N2CCC(c3noc(-c4ccc(Cl)cc4)n3)CC2)c1	-8	-4
Cc1cc2c(cc1C)NC(CC(=O)Nc1cccc(C(=O)O)c1)C(=O)N2 (stereo not given)	6	10
SMILES	mHTT CaM bind	Pf apPOL inh
CN(Cc1ccccc1)S(=O)(=O)c1ccc2[nH]c3c(c2c1)CCCC3	71*	-4
Cc1ccc(NC2=C(N3CCCCC3)C(=O)c3ccccc3C2=O)cc1	68*	5
CN(C)c1ccc(NC(=O)CN2CCN(C3c4ccccc4-c4ccccc43)CC2)cc1	36	-2
Nc1ccc2oc(-c3ccccc3Cl)cc(=O)c2c1O	15	-2
Cc1ccc(Nc2cc(-n3cccn3)ncn2)cc1	0	-4
CCOc1cccc2sc(NC(=O)C3=COCCO3)nc12	-19	0
FC(F)(F)c1ccc(CN2CCN(c3cnn4c(C5CC5)nnc4c3)CC2)cc1	28	-4
CCCn1cnc2c1c(=O)n(CC(C)C)c(=O)n2-c1cccc(Cl)c1	-3	-3
COc1ccc(OC)c(NC(=O)N2CCC3(CC2)Nc2cc(F)ccc2-n2cccc23)c1	63*	1
O=C(Nc1ccc(-c2ccc([N+](=O)[O-])cc2)cc1)c1ccco1	2	-2
C#CCSc1nc(N)c2c3c(sc2n1)CCC3	14	-6
O=C(Nc1cccc2ccc(-n3ccnc3)nc12)c1ccsc1	51*	-6
O=C(C(c1ccccc1)c1ccccc1)N1CCN(c2ccc(F)cc2)CC1	64*	0
COc1ccc(OC)c(CNC(=O)C2CCN(S(=O)(=O)N(CC(C)C)CC(C)C)CC2)c1	13	-9
CCOC(=O)C(NC(=S)SC)C(=O)OCC	.	3
C#CCOc1ccc(/C=C2\C(=O)ON=C2C)cc1OCC	51*	-6
